Results taken from ChEMBL document CHEMBL3433997, “St. Jude Leishmania screening dataset” (2016).

Legend:
Type in all cases: functional
[1] = target: Solute carrier family 2, facilitated glucose transporter member 1 (Homo sapiens) (UniProt P11166); assay: ST_JUDE_LEISH: Cytotoxicity at 2uM final concentration against transgenic Leishmania Mexicana promastigotes LmGLUT1 that are glucose transport deficient and complemented with the human glucose transporter GLUT1. Activity is measured by DNA content using SYBR green in vitro
Sequence of Solute carrier family 2, facilitated glucose transporter member 1 (Homo sapiens) (P11166 whole entry): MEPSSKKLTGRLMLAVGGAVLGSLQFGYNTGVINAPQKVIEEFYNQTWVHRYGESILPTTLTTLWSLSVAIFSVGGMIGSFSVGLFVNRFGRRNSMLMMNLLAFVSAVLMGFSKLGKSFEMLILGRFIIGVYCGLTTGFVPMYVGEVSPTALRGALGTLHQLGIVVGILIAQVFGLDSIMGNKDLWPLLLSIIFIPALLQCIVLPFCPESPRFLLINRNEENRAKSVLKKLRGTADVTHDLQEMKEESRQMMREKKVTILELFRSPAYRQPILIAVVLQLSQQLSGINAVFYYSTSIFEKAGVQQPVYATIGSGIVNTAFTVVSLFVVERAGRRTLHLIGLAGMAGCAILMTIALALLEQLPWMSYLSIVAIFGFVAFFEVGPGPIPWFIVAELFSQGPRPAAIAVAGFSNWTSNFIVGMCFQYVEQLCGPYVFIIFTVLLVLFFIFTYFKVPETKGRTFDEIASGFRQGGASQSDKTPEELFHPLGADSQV

[2] = target: Hexose transporter 1 (Plasmodium falciparum) (UniProt O97467); assay: ST_JUDE_LEISH: Cytotoxicity at 2uM final concentration against transgenic Leishmania Mexicana promastigotes LmPfHT that are glucose transport deficient and complemented with the Plasmodium falciparum hexose transporter. Activity is measured by DNA content using SYBR green in vitro
[3] = target: Glucose transporter (Leishmania mexicana) (UniProt O61059); assay: ST_JUDE_LEISH: Cytotoxicity at 2uM final concentration against transgenic Leishmania Mexicana promastigotes LmGT2 that are glucose transport deficient and complemented with the L. Mexicana glucose transporter 2. Activity is measured by DNA content using SYBR green in vitro

| SMILES | inhibition [1] [%] | inhibition [2] [%] | inhibition [3] [%] |
| --- | --- | --- | --- |
| CN(Cc1cccc(F)c1)C1CCCN(c2cc(NC(=O)c3ccccc3)ccn2)C1 (centres undefined) | 4.12 | 4.07 | 3.71 |
| O=S(=O)(c1ccc(OCc2ccc(Cl)cc2)cc1)c1cc2c(c(-c3ccc(F)cc3)c1)CCN(CC1CC1)CC2 | 2.2 | 0.41 | -0.48 |
| Cc1noc(-c2ccc(N3CCC(C(=O)N4CCN(C(C)C)CC4)CC3)cc2)n1 | 1.72 | 2.07 | 2 |
| OCCN1CCN(C2Cc3ccc(F)cc3Sc3ccc(Cl)cc32)CC1 (centres undefined) | 0.59 | -3.09 | 0.59 |
| COc1cccc(CNC[C@@H](O)[C@H](Cc2ccccc2)NC(=O)c2cc(C3CCCC3)cc(N3CCCCS3(=O)=O)c2)c1 | 0.71 | 1.78 | 0.92 |
| Oc1ccc(Br)cc1-c1nc2ccc(Cl)cc2nc1-c1cc(Br)ccc1O | 1.9 | 1.4 | 2.66 |
| COc1cc(C(=O)N2CCOC(CCN3CCC(Cc4ccc(F)cc4)CC3)(c3ccc(Cl)c(Cl)c3)C2)cc(OC)c1OC (centres undefined) | 5.79 | 7.29 | 2.49 |
| CC(=O)c1cccc(NC(=O)NC2CCN(CCCCCNC(=O)/C=C/c3ccc(Cl)c(Cl)c3)CC2)c1 | 1.56 | 2.6 | 5.52 |
| O=C(Nc1ccccc1)Nc1cccc(-c2cccc(-c3nc4cc(F)ccc4[nH]3)c2)c1 | 2.45 | 2.61 | 1.59 |
| COc1cccc(-c2cccc(CNC3CCN(CC4Cn5c(=O)ccc6ccc(F)c4c65)CC3)c2)c1 (centres undefined) | 6.16 | 2.1 | 1.71 |
| Cc1ccc(-c2cc(C(=O)Nc3ccc(S(=O)(=O)N(C)Cc4ccccc4)cc3)[nH]n2)c(O)c1 | 0.95 | 0.3 | 1.49 |
| COc1ccc(Nc2nccc(NCCNC(=O)Nc3cc(C)ccc3C)n2)cc1 | 11.1 | 9.29 | 1.38 |
| O=C(N[C@@H](Cc1ccccc1)C(=O)NC1CCCCCC1)c1ccc(O)c(-c2ccc(Cl)c(Cl)c2)c1 | 3.99 | 3.77 | 3.08 |
